# Experimental data reported in the emibetuzumab library of Makowski et al. (2022).
# The other results are listed elsewhere or left out. How many sequences the whole screen found active is unknown.
# B1: VH:VL chains; a variant is named by its letters at X, in order (parent)
# chain 1: QVQLVQSGAEVKKPGASVKVSCKASGYTFTDYXMHWVRQAPGQGLEWMGXVNPNXXXTTYNQKFEGRVTMTTDTSTSTAYMELRSLRSDDTAVYYCARXNXLDXWGQGTTVTVSS
# chain 2: DIQMTQSPSSLSASVGDRVTITCSVSSSVSSIYLHWYQQKPGKAPKLLIYSTSNLASGVPSRFSGSGSGTDFTLTISSLQPEDFATYYCQVYSGYPLTFGGGTKVEIK
# Variants of: B1
# Assay: yeast display scFab, FACS + sequencing
# Details: with MET
# Method in brief: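 Round-3 sorted and input populations from a heavy-chain CDR mutant scFab yeast library were deep sequenced in two replicates. Sorting used FACS on cells labelled for 3 h at room temperature with 1 nM HGFR-Fc and anti-Myc in PBSB with 1% milk, keeping the top 50% antigen-positive cells. Any sequence seen in both antigen-positive samples was called a binder, while one seen only in the input was called a non-binder.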
row,Variant,antigen binding call
1,DTGTSAAF,no binding
2,STGEADAS,no binding
3,YAEESDWV,no binding
4,ATGGAAGD,no binding
5,VGGTSDGA,no binding
6,VKGRGVVD,binds
7,FKGRGSAD,binds
8,FAGRGSAD,binds
9,FKGRGAAD,binds
10,FTGRGSAD,no binding
11,VKTKGVVD,no binding
12,FAGRGSSD,no binding
13,VAGRGVGD,no binding
14,VAGGDDAV,no binding
15,FAEGAAGD,no binding
16,VGGTSSLD,no binding
17,DKRKGVSD chain 1 S88F,no binding
18,ATGRADGV,no binding
19,FRGRGSAD,binds
20,AAGRSDLV chain 1 R67H,no binding
21,FAGRSDWV chain 1 R67H,no binding
22,SEGGDAGD,no binding
23,YTTRDDSD,no binding

row,Variant,antigen binding call
1,SETTDAGD,no binding
2,FRTRDAGD,binds
3,SRTRDAGD,binds
4,YRTRDSLD,binds
5,FRTRDVGF,no binding
6,YRTRDSVA,binds
7,STEASYLS,no binding
8,VGRATVGS,no binding
9,FTRRSSLF chain 1 V111I,no binding
10,FRTRDALD,binds
11,FRGRDFLD,no binding
12,YRTRDSVD,binds
13,FTTRDDSD,no binding
14,FRTRDSLD,binds
15,SARKGDVA,no binding
16,VTGTGDVY,no binding
17,STGGDDGF,no binding
18,YAGGDDAV,no binding
19,DTKAADGV,no binding
20,YRAGSASD,binds
21,DRAGDASD,no binding
22,YRGKDASD,binds
23,YREGDASD,no binding

row,Variant,antigen binding call
1,YRAGAASD,binds
2,AARADDAA,no binding
3,SEARSDAA,no binding
4,YAGEGFGV,no binding
5,VTERGSLD,no binding
6,VKAGGDVY,no binding
7,VKKTGDLY,no binding
8,VKAGGSLY,binds
9,VRERGAWD,binds
10,VRERGSWD,binds
11,VRERGASD,binds
12,VGGTSSSA,no binding
13,AGGTSYSV,no binding
14,SARADSGV,no binding
15,VTGGDYAV,no binding
16,DEGTGAVA,no binding
17,VRERGSLY,binds
18,VRKGGSVY,no binding
19,YRARSSWD,binds
20,YRARSSSD,binds
21,SEARSSSD,no binding
22,YRRGGSWD,binds
23,YRARGSWD,binds

row,Variant,antigen binding call
1,VAREDDLS,no binding
2,VEGGGDGA,no binding
3,ATGRADVY,no binding
4,VEEASSWA,no binding
5,SGGGNDLA chain 1 R87K,no binding
6,YAAGSSWD,no binding
7,YRRGASWD,binds
8,DRAGDSWA,no binding
9,DRAGDSWD,no binding
10,YRRGDAWD,binds
11,YRAGDSWD,binds
12,YRAGSSWD,binds
13,DETKGDWD,no binding
14,YRAKGSWD,binds
15,YRAGGSWF,binds
16,YEGAASWF,no binding
17,YRARGAWD,binds
18,YRRGDSWD,binds
19,VTGTGDWV,no binding
20,VEEEGSVV,no binding
21,DAKEGDAV,no binding
22,DTGGGAWD,no binding
23,YRRGDSAD,binds

row,Variant,antigen binding call
1,FRAGSSWD,binds
2,YKARGSWD,binds
3,FREGASWD,no binding
4,VEAGSDGV,no binding
5,VEKEGDGV,no binding
6,DTTGSASF,no binding
7,YRAGGYGD,binds
8,YRKENYGD,no binding
9,YRAGGVGD,binds
10,YKGRGSAY,binds
11,VKGRGSAY,binds
12,VAGTGDVF,no binding
13,YRGRSAGV,binds
14,FKGRGFGV,no binding
15,YRGKSAAV,binds
16,YTGKSVAV,no binding
17,FRGRGFGV,binds
18,YRERTAAV,no binding
19,YRGRTAAV,binds
20,DTREGAVV,no binding
21,VAGGDYLV,no binding
22,DKGGGDVA,no binding
23,AGEGNSWA,no binding

row,Variant,antigen binding call
1,VAGTGDGA,no binding
2,YRGRSFGV,binds
3,DRGRDFGV,no binding
4,YRGRGFGV,binds
5,YRRRTAAV,binds
6,YRGRTAGV,binds
7,YRGRSFAV,no binding
8,YAGRTAGV,no binding
9,VRGRDFGV,no binding
10,SEARNDGA,no binding
11,DAGGDAGD,no binding
12,VTRGADAA,no binding
13,AARADDSV,no binding
14,YRTRGSLY,binds
15,YRTRGSGY,binds
16,YATEDDWV,no binding
17,VETGNAVY,no binding
18,SEARSDLY,no binding
19,FAEGSYAF,no binding
